In a collection of fitness landscapes (doi:10.1126/science.1257360) one finds enrichment ratio data, which are given here for 153 variants.

To fix the notation:
B1: PhoQ; a variant is named by its letters at X, in order, P23837 (parent)
chain: MKKLLRLFFPLSLRVRFLLATAAVVLVLSLAYGMVALIGYSVSFDKTTFRLLRGESNLFYTLAKWENNKLHVELPENIDKQSPTMTLIYDENGQLLWAQRDVPWLMKMIQPDWLKSNGFHEIEADVNDTSLLLSGDHSIQQQLQEVREDDDDAEMTHSVAVNVYPATSRMPKLTIVVVDTIPVELKSSYMVWSWFIYVLSANLLLVIPLLWVAAWWSLRPIEALAKEVRELEEHNRELLNPATTRELTSLVRNLNRLLKSERERYDKYRTTLTDLTHSLKTPLXXLQXXLRSLRSEKMSVSDAEPVMLEQISRISQQIGYYLHRASMRGGTLLSRELHPVAPLLDNLTSALNKVYQRKGVNISLDISPEISFVGEQNDFVEVMGNVLDNACKYCLEFVEISARQTDEHLYIVVEDDGPGIPLSKREVIFDRGQRVDTLRPGQGVGLAVAREITEQYEGKIVAGESMLGGARMEVIFGRQHSAPKDE

Whole data set: some 140,000 sequences, median “enrichment ratio after two sorts for PhoP signalling” near 0, cut for the highest 2% near 11. The entries come from a sample that favours the highest values as a whole.

The variants in this test derive from B1. Kind of test: enrichment ratio after two sorts for PhoP signalling (ratio (wild type AVST 3.29)); higher = more functional. The settings on record: with PhoP (E. coli).
Regarding SYTR, the enrichment ratio was no more than 0.25. Regarding VVCY, the enrichment ratio was no more than 0.25. The figure for GKAF is no more than 0.25. The figure for SEGG is 9.05. For SEVG, the enrichment ratio is 25.6.

On to SEFG, for which the enrichment ratio came out at 15.8. The same measure for SLVI: 2.14; for SEVI: 12.2.

In the case of SEVR, the enrichment ratio is 12.1.

For SEFE, the enrichment ratio was found to be 4.76. The same measure for SEVC: 9.44; for SLVR: 0.339. The same measure for SCVR: 1.05; for SEFA: 1.84. The figure for SEVA is 10.3; for RKKT it is no more than 0.25.

For SLWN, the enrichment ratio was no more than 0.25. The figure for RRRI is no more than 0.25.

For the variant PERI, the enrichment ratio was no more than 0.25. Take FFGE: the enrichment ratio is no more than 0.25. YKRH: the enrichment ratio is no more than 0.25. On to VSRE, for which the enrichment ratio is no more than 0.25.

In the case of VRMG, the enrichment ratio is no more than 0.25. The figure for HGFC is no more than 0.25. The same measure for SEMI: 17.1; for SEMK: 7.11.

As for SPWG, the enrichment ratio was no more than 0.25. The figure for SEMS is 14.3. The same measure for SEMN: 4.75; for SLVS: 1.29; for SEMQ: 8.89. On to SEWG, for which the enrichment ratio turned out to be 17.3. The same measure for SEVS: 20.4; for SCVS: 3.13; for SQWG: no more than 0.25. The figure for SEMD is 1.79. The same measure for HDQV: no more than 0.25. Take HCLM: the enrichment ratio is no more than 0.25. The same measure for NDAA: no more than 0.25; for NRLG: no more than 0.25; for NMCH: no more than 0.25. The figure for HTPK is no more than 0.25; for PDYQ it is no more than 0.25.

With ANWA, the enrichment ratio is no more than 0.25. The same measure for HDKT: no more than 0.25. As to SAHC, the enrichment ratio was no more than 0.25. The figure for SLVK is 1.38; for SEEG it is 2.48; for SEMG it is 21.5. The figure for SEVK is 12.3; for SEKK it is no more than 0.25. The figure for SEGS is 4.52. Turning to EACH, the enrichment ratio is 2.01. The figure for FYVQ is no more than 0.25; for GYNI it is no more than 0.25. The figure for LYDQ is no more than 0.25; for FGLT it is 9.94.

In the case of FGLA, the enrichment ratio turned out to be 12.2. The figure for QGLV is 7.45; for FGLS it is 8.38; for FGLV it is 11.7. Regarding FPLV, the enrichment ratio is no more than 0.25. The same measure for HKVW: no more than 0.25; for VDRE: no more than 0.25. The figure for EAAG is no more than 0.25; for FSSY it is 0.259; for NSSY it is no more than 0.25. For CVSY, the enrichment ratio is no more than 0.25. The figure for CSSY is 17.5. The figure for TSSY is 14.6; for KSSY it is no more than 0.25. The same measure for KMIV: no more than 0.25. For the variant IVGD, the enrichment ratio was no more than 0.25. The same measure for TDFN: no more than 0.25; for LNSM: 0.463. The figure for MNSM is 9.22; for TLSM it is 25.5.

As for AKSM, the enrichment ratio came out at 15.5. The same measure for SLSM: 8.94; for VLSM: 0.436; for AHSM: 4.11. The same measure for TNSM: 23.5. The figure for ADSM is no more than 0.25; for CLSF it is 10.1; for PLSM it is no more than 0.25. On to CLSM, for which the enrichment ratio was 22.7.

For the variant IDFI, the enrichment ratio was no more than 0.25. The figure for NPDM is no more than 0.25; for PIRV it is no more than 0.25. The figure for EGSN is no more than 0.25; for PKCK it is no more than 0.25. On to RLKF, for which the enrichment ratio is no more than 0.25.

On to AIND, for which the enrichment ratio is no more than 0.25. The figure for GVLN is 10.1. The same measure for AQSM: 10.4; for AISM: 15.9.

For NMSM, the enrichment ratio is no more than 0.25. The same measure for AVSM: 11.3; for AMSM: 15.1; for AVSF: 9.87. For KKSM, the enrichment ratio is no more than 0.25. The figure for WISM is no more than 0.25; for ALSM it is 17. The figure for KMSM is no more than 0.25; for ARSM it is 4.49; for DRSF it is no more than 0.25. The same measure for HYGV: no more than 0.25; for IFME: no more than 0.25; for FRHK: no more than 0.25. Consider PAGH, for which the enrichment ratio is no more than 0.25. The same measure for QFCS: no more than 0.25; for SPYV: no more than 0.25; for WPGT: no more than 0.25.

For the variant YLNI, the enrichment ratio was no more than 0.25.

With NISM, the enrichment ratio came out at 0.899. As for RISM, the enrichment ratio was no more than 0.25. The figure for ANSM is 16.6; for ALHF it is no more than 0.25. The same measure for TISM: 27.4. The figure for ANSF is 5.47; for PLSF it is no more than 0.25. ALSF: the enrichment ratio came to 12.1.

In the case of EYYP, the enrichment ratio was no more than 0.25. The same measure for PMHD: no more than 0.25; for APSK: no more than 0.25. The same measure for YWYS: no more than 0.25.

Take KTMK: the enrichment ratio is no more than 0.25. The same measure for RNCC: no more than 0.25. Regarding FSSQ, the enrichment ratio is no more than 0.25. KASQ: the enrichment ratio was no more than 0.25. The figure for QASK is no more than 0.25; for QSSQ it is 11.3; for QASQ it is 23.3. In the case of TPSQ, the enrichment ratio was no more than 0.25. The figure for QPSQ is no more than 0.25; for TSSQ it is 11.8. The figure for KSSQ is no more than 0.25; for LWCS it is no more than 0.25; for KPGV it is no more than 0.25. The figure for FAWD is no more than 0.25; for LEFH it is no more than 0.25; for ELWP it is no more than 0.25. As for MRDF, the enrichment ratio is no more than 0.25.

As to TCQR, the enrichment ratio is 4.53. The same measure for MQCI: 1.41. The figure for MICC is 29.6. As for MILH, the enrichment ratio was determined as 0.967. The same measure for MQCC: 11.8; for MICH: 2.87; for MQTH: no more than 0.25. In the case of IQVR, the enrichment ratio is no more than 0.25.

For the variant NDHA, the enrichment ratio is no more than 0.25. The figure for MDME is no more than 0.25.
